{
  "source": "PubChem BioAssay AID977611",
  "origin": "cited, not measured here",
  "experiment": "PubChem AID 977611",
  "settings": "PDB protein-ligand complexes, literature Kd",
  "note": "The whole screen tested about 3,900 compounds, of which about 3,900 (100%) were called active. No cut-off is given here; in the data, nearly all actives have Kd up to about 4200 µM. The set was probably picked from earlier hits. The list shows a part of the results. Where a SMILES comes first, the peptide text is derived from it. Non-standard residues stand in square brackets, D forms with d. Square brackets hold non-standard residues; d marks the D form. Residues, ends and D or L forms follow the SMILES beside them. Peptide text beside a SMILES is read from it. [ ]: non-standard residue; d: D form. Orn(CH(NH2)2) = NC(N)NCCC[C@H](N)C(=O)O; Lys(Me2) = CN(C)CCCC[C@H](N)C(=O)O",
  "data": [
    {"compound": "O=C(O)c1ccc2nc(-c3cc(Cl)cc(Cl)c3)oc2c1", "values": [
      {"measurement": "Kd", "setting": "protein: Transthyretin (V122I mutation), PDB entry 4his", "result": "0.0081 µM (active)"}
    ]},
    {"compound": "CC(=O)[C@]1(O)CC2=C(C(=O)C3=C(C(=O)c4ccccc4C3=O)C2O)[C@@H](O[C@H]2C[C@H](N)[C@H](O)[C@H](C)O2)C1", "note": "(some centres not stated)", "values": [
      {"measurement": "Kd", "setting": "protein: Chitinase A, PDB entry 3arq", "result": "0.4 µM (active)"}
    ]},
    {"compound": "CCC/C=C/CCO[C@H]1O[C@H](CO)[C@@H](O)[C@H](O)[C@@H]1O", "values": [
      {"measurement": "Kd", "setting": "protein: Protein FimH, PDB entry 4lov", "result": "0.0171 µM (active)"}
    ]},
    {"compound": "CC(=O)NCCCC[C@H](N)C(=O)O", "values": [
      {"measurement": "Kd", "setting": "protein: Chromatin structure-remodeling complex protein Rsc4(36340), PDB entry 2r0y", "result": "1000 µM (active)"}
    ]},
    {"compound": "N[C@@H](CCS)C(=O)O", "values": [
      {"measurement": "Kd", "setting": "protein: Betaine-Homocysteine S-Methyltransferase from Homo sapiens, PDB entry 4m3p", "result": "4 µM (active)"}
    ]},
    {"compound": "C[C@H](CCCCN(C)C)NC(=O)[C@@H](N)CCCNC(N)N", "values": [
      {"measurement": "Kd", "setting": "protein: Tumor suppressor p53-binding protein 1, PDB entry 2ig0", "result": "19.7 µM (active)"}
    ]},
    {"compound": "CN(C)CCCC[C@H](N)C(=O)O", "values": [
      {"measurement": "Kd", "setting": "protein: Tumor suppressor p53-binding protein 1 tandem tudor domain, PDB entry 3lgl", "result": "0.9 µM (active)"}
    ]},
    {"compound": "CC(C)[C@H](N)C(=O)N[C@@H](Cc1ccc(O)cc1)C(=O)N[C@@H](Cc1c[nH]c2ccccc12)C(=O)N[C@@H](Cc1ccccc1)C(=O)O", "note": "(H-VYWF-OH)", "values": [
      {"measurement": "Kd", "setting": "protein: Protease degS, PDB entry 2r3y", "result": "3.2 µM (active)"}
    ]},
    {"compound": "CC(C)C[C@H](NC(=O)[C@H](C)NC(=O)[C@H](Cc1c[nH]c2ccccc12)NC(=O)[C@H](Cc1ccc(O)cc1)NC(=O)[C@H](CCC(=O)O)NC(=O)[C@H](C)NC(=O)[C@H](Cc1ccccc1)NC(=O)[C@H](CO)NC(=O)[C@@H](N)[C@@H](C)O)C(=O)N[C@@H](CC(C)C)C(=O)N[C@@H](CO)C(=O)O", "values": [
      {"measurement": "Kd", "setting": "protein: human MDM2, PDB entry 3lnz", "result": "0.00049 µM (active)"}
    ]},
    {"compound": "CC(C)C[C@H](NC(=O)[C@H](CC(C)C)NC(=O)[C@H](CC(N)=O)NC(=O)[C@H](Cc1c[nH]c2ccccc12)NC(=O)[C@H](Cc1ccc(O)cc1)NC(=O)[C@H](CCC(=O)O)NC(=O)[C@H](C)NC(=O)[C@H](Cc1ccccc1)NC(=O)[C@H](CO)NC(=O)[C@@H](N)[C@@H](C)O)C(=O)N[C@H](C=O)CO", "note": "(H-TSFAEYWNLLS-aldehyde)", "values": [
      {"measurement": "Kd", "setting": "protein: E3 ubiquitin-protein ligase Mdm2, PDB entry 3eqs", "result": "0.0033 µM (active)"}
    ]},
    {"compound": "C[C@H](NC(=O)CNC(=O)[C@@H](N)CS)C(=O)N[C@@H](CCCNC(N)N)C(=O)O", "note": "(H-CGA[Orn(CH(NH2)2)]-OH)", "values": [
      {"measurement": "Kd", "setting": "protein: ?-chain of Hepatocyte growth factor-like protein, PDB entry 2asu", "result": "0.001 µM (active)"}
    ]},
    {"compound": "C[C@H](N)C(=O)N[C@@H](CCCNC(N)N)C(=O)N[C@H](C(=O)O)[C@@H](C)O", "values": [
      {"measurement": "Kd", "setting": "protein: ING4, PDB entry 2vnf", "result": "3 µM (active)"}
    ]},
    {"compound": "C[C@H](N)C(=O)N[C@@H](CCCNC(N)N)C(=O)N[C@H](C(=O)N[C@@H](CCCCN)C(=O)N[C@@H](C)C(=O)O)[C@@H](C)O", "note": "(H-A[Orn(CH(NH2)2)]TKA-OH)", "values": [
      {"measurement": "Kd", "setting": "protein: Baculoviral IAP repeat-containing protein 5, human Survivin, PDB entry 3uef", "result": "21 µM (active)"}
    ]},
    {"compound": "C[C@H](N)C(=O)N[C@@H](CCCNC(N)N)C(=O)N[C@H](C(=O)N[C@@H](C)C(=O)O)[C@@H](C)O", "note": "(H-A[Orn(CH(NH2)2)]TA-OH)", "values": [
      {"measurement": "Kd", "setting": "protein: WD-repeat protein 5(WDR523), PDB entry 2h9p", "result": "192 µM (active)"}
    ]},
    {"compound": "C[C@@H](O)[C@H](NC(=O)CNC(=O)[C@@H](N)CCCNC(N)N)C(=O)O", "values": [
      {"measurement": "Kd", "setting": "protein: Proto-oncogene tyrosine-protein kinase Src, PDB entry 4hxj", "result": "74.3 µM (active)"}
    ]},
    {"compound": "OC[C@H]1CN[C@@H](O)[C@@H](O)[C@@H]1O", "values": [
      {"measurement": "Kd", "setting": "protein: MANNOSYL-OLIGOSACCHARIDE 1,2-ALPHA-MANNOSIDASE, PDB entry 4ayr", "result": "0.099 µM (active)"}
    ]},
    {"compound": "C[C@H]1NC(=NCCC[C@H](N)C(=O)O)N[C@H]1O", "values": [
      {"measurement": "Kd", "setting": "protein: Advanced glycosylation end product-specific receptor V domain, PDB entry 2mov", "result": "0.04 µM (active)"}
    ]},
    {"compound": "C[C@H](NC(=O)[C@H](CCCCN)NC(=O)[C@H](CCCCN)NC(=O)[C@H](CCCCN)NC(=O)[C@@H](NC(=O)[C@H](CO)NC(=O)CNC(=O)[C@H](CCCCN)NC(=O)[C@@H]1CCCN1C(=O)[C@H](CCC(=O)O)NC(=O)[C@@H]1CCCN1C(=O)[C@H](CCC(=O)O)NC(=O)[C@H](CCCCN)NC(=O)[C@H](CCCNC(N)N)NC(=O)[C@H](CCCCN)NC(=O)[C@H](C)NC(=O)[C@@H](N)CO)[C@@H](C)O)C(=O)N[C@@H](CCCCN)C(=O)N[C@H](C(=O)O)[C@@H](C)O", "note": "(H-SAK[Orn(CH(NH2)2)]KEPEPKGSTKKKAKT-OH)", "values": [
      {"measurement": "Kd", "setting": "protein: Importin subunit alpha-2, PDB entry 3uvu", "result": "0.042 µM (active)"}
    ]},
    {"compound": "C[C@H](N)C(=O)N[C@@H](C)C(=O)N[C@@H](CCCCN(C)C)C(=O)N[C@@H](CO)C(=O)N[C@H](C(=O)NCC(=O)NCC(=O)O)[C@@H](C)O", "note": "(H-AA[Lys(Me2)]STGG-OH)", "values": [
      {"measurement": "Kd", "setting": "protein: Euchromatic histone-lysine N-methyltransferase 1(Glp), PDB entry 3b95", "result": "7 µM (active)"}
    ]},
    {"compound": "H-AGGPTIEEVD-OH", "values": [
      {"measurement": "Kd", "setting": "protein: Protein UNC-45, PDB entry 4i2w", "result": "121 µM (active)"}
    ]},
    {"compound": "C[C@H](N)C(=O)N1CCC[C@H]1C(=O)N1CCC[C@H]1C(=O)NCC(=O)N[C@H](C(=O)N[C@@H](C)C(=O)N[C@@H](CCCNC(N)N)C(=O)N[C@@H](CCCNC(N)N)C(=O)N[C@@H](CCCCN)C(=O)N[C@@H](CCCNC(N)N)C(=O)N[C@@H](CCCCN)C(=O)N[C@@H](C)C(=O)N[C@@H](CC(=O)O)C(=O)N[C@@H](CO)C(=O)O)[C@@H](C)O", "note": "(H-APPGTA[Orn(CH(NH2)2)][Orn(CH(NH2)2)]K[Orn(CH(NH2)2)]KADS-OH)", "values": [
      {"measurement": "Kd", "setting": "protein: Signal recognition particle 43 kDa protein, chloroplast, PDB entry 2hug", "result": "1.06 µM (active)"}
    ]},
    {"compound": "H-DPGEGPST-OH", "values": [
      {"measurement": "Kd", "setting": "protein: Ubiquitin carboxyl-terminal hydrolase 7(USP7), PDB entry 1yy6", "result": "0.86 µM (active)"}
    ]}
  ]
}
